Compound activity (PubChem)
ClpP mod: qHTS Assay for Activators of ClpP. ATP-dependent Clp protease proteolytic subunit (Bacillus subtilis (strain 168)), P80244. purified B. subtilis ClpP, FRET peptide cleavage, 20 min. Potency, µM (highest dose often 57.5 µM), without a hit: top-dose activity change, negative = active. hit rate 1.9% among 340,000; active means well fitted falling curve with a large enough effect; inconclusive means small, poorly fitted or top-dose-only effect; inactive means no such curve, though single readings can be large or run the other way; further: potency means the concentration at half of the fitted maximal effect; the source files actives as falling curves though it sought activators and does not explain the sign; nearly all actives have a fitted effect of over 65% in size
Target sequence (P80244 whole entry, looked up): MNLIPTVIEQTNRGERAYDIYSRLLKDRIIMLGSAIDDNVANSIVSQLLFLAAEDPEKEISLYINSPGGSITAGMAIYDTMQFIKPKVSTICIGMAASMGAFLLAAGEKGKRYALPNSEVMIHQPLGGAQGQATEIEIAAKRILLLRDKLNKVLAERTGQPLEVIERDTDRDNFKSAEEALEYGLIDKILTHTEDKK
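ClpP 10 microg/mL final, pH 8 Tris/KCl buffer with BSA, glycerol, Tween-20; compound pinned in; FRET-FV substrate; RT 20 min; Ex320/Em430; ΔFRET vs ADEP 5.8 microM, DMSO, no enzyme.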
uPA surface inh: inhibitors of cell surface uPA generation. cell surface uPA generation assay, qHTS. Potency, µM (doses to about 38.3 µM), inactives show at the highest dose activity change, negative = inhibition, usual class: inhibitors. hit rate 0.31% among 330,000; active means well fitted inhibition curve with a large enough effect; inconclusive means small, poorly fitted or top-dose-only effect; inactive means no such curve, though single readings can be large or run the other way; tested in mouse RAW 264.7 cells; further: potency means the concentration at half of the fitted maximal effect; on the % scale 0 is the no-effect control and ±100 the full control effect; nearly all actives have a fitted effect of over 55% in size
Sfp PPTase inh: blocks B. subtilis Sfp PPTase activity. Q9F4F7. Biochemical Sfp PPTase activity, qHTS. Potency, µM, inactives show largest response in the series, negative = inhibition, most hits filed as inhibitors. hit rate 3.5% among 310,000. AID 1490;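 further: the enzyme is Sfp with the accession as filed and its product quenches rhodamine fluorescence; potency means the concentration at half of the fitted maximal effect; 0% = enzyme reaction without inhibitor and -100% = no enzyme wells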
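Reaction rates are the 30-min fluorescence difference (ex 525, em 598 nm) in wells containing 15 nM Sfp, 5 uM rhodamine-CoA and 12.5 uM BHQ-2-YbbR at pH 7.6 with 10 mM MgCl2.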
TCR act: activators of T cell receptors | 330,000 tested, under 10 active | primary human leukocytes, anti-CD3, IL-2 HTRF, 48 h | Potency, µM (titrated, usually from 9.22 µM), for the others: at the highest dose activation of IL-2 secretion, usual class: activators | AID 504894; further: % of control where 0% means no effect
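Compounds are tested in HTS on primary human leukocytes co-incubated with a-CD3 beads for 48 hr. IL-2 output is measured by time-resolved FRET.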
The depositor's hits bear a star; ? = inconclusive; . = no result given; [ ] = dose if it differs, or a comment. The list is not random: actives were taken first. Their share in the collection is about 4.2%. Unless noted, the call rests on the fitted dose curve; in most records, active means well fitted curve in the direction sought with a large enough effect; inconclusive means small, poorly fitted or top-dose-only effect, or another doubt; inactive means no such curve, though single readings can be large; an effect the other way counts as inactive or inconclusive.

SMILES | ClpP mod | uPA surface inh | Sfp PPTase inh | TCR act
CO/C=C\C=C/c1nnn(-c2ccc(Cl)cc2)n1 | . | 3% | 4.5µM* | 0%[46.1 µM]
Cc1ccccc1-c1csc(N)n1 | . | -7% | . | 2%
Cn1c(-c2ccc(Br)o2)nc2ccccc21 | -8% | -12% | 40µM* | -4%
COc1ccc(/C=N/OC(=O)c2ccc(Cl)cc2)c(Cl)c1OC | . | 4% | 8% | 0%
Oc1ccc(N2CCN(C(c3ccc(Cl)cc3)c3nnnn3Cc3ccc(F)cc3)CC2)cc1 (stereo not given) | -2% | . | . | .
CCN1C(=NCc2cc(OC)c(OC)c(OC)c2)N[C@@H](c2cccc(F)c2)C(C(=O)OC)=C1C | . | . | 2% | .
Cc1ccc(C(C2=C(O)CC(C)(C)CC2=O)C2C(=O)CC(C)(C)CC2=O)s1 (stereo not given) | 0% | 3% | 35µM* | 0%
C(=C\c1ccnc2ccccc12)/c1cccnc1 | 2% | . | . | .
O=C(COc1ccc(Br)cc1Cl)NC(=S)Nc1ccccn1 | 4% | -18% | 56µM* | 3%
COC(=O)c1c(C)n(-c2ccccc2)c2ccc(O)cc12 | -10% | . | ? | -1%
Cc1ccc(/C=C/C(=O)NCc2ccc(S(N)(=O)=O)cc2)o1 | . | 2% | 3.5µM* | -13%
CN1c2ccsc2C(O)=C(C(=S)Nc2ccccc2)S1(=O)=O | -1% | 1% | 56µM* | 5%
Cc1cc(C(=O)CSc2ncccn2)c(C)n1Cc1ccco1 | . | -5% | 56µM* | 2%
CCOC(CN=c1nc(N(C)C)ss1)OCC | -1% | -8% | . | 3%
Cc1ccc(NC(=O)CSc2nncn2C)c(C)c1 | 0% | . | . | .
O=C(c1ccco1)n1c(=S)nc2ccccn21 | -7% | . | -21% | 0%
O=C(CCc1ccccc1)NNC(=O)c1ccc(Cl)cc1 | 1% | 1% | 1% | .
Cc1cc(C)cc(Oc2coc3c(CN4CCN(C)CC4)c(O)ccc3c2=O)c1 | 4% | . | . | .
Cc1ccc(-n2c(=O)c3sccc3n(CC(=O)NCc3ccco3)c2=O)cc1 | -2% | . | -5% | -2%
c1ccc2c(c1)Cn1c-2nc2ccccc21 | 25µM* | -8% | -1% | -12%
C[C@@]12CCC(=O)C=C1CC[C@H]1[C@H]3CC[C@](O)(C(=O)CO)[C@]3(C)CC(=O)[C@@H]12 | . | . | 22% | .
O=C(O)C(CCc1ccccc1)(Cc1ccccc1)C(=O)O | . | 6% | . | -5%
O=C(/C=C/C#Cc1cccc(NS(=O)(=O)c2ccccc2)c1)NO | . | . | -16% | .
COC(=O)[C@H]1Cc2c([nH]c3ccccc23)[C@H](c2ccccc2)N1 | -4% | -3% | 9% | 6%
CCS(=O)(=O)N1CCN(c2ccc([N+](=O)[O-])c(NC(C)c3ccccc3)c2)CC1 (stereo not given) | 1% | -1% | 8% | 0%
SMILES | ClpP mod | uPA surface inh | Sfp PPTase inh | TCR act
CC(=O)c1cccc(NC(=O)CSc2ccc(-c3ccco3)nn2)c1 | -7% | -4% | 20µM* | 1%
CC(C)=CCC/C(C)=C/CNC(=O)C[C@H]1C[C@H](C(=O)N2CCOCC2)[C@@]2(C)c3[nH]c4cc(CCC(=O)N(C)C)ccc4c3CCN2C1=O | -1% | 10µM* | . | 3%[46.1 µM]
CC1(C)Cc2c(c(N3CCCC3)[nH]c(=S)c2C#N)CO1 | . | . | 40µM* | .
C=CCn1c(COc2cccc3ccc(C)nc23)nnc1SCC(=O)O | 35µM* | 1% | -11% | 1%
Cc1ccc(Cl)c(NC(=O)COC(=O)CNS(=O)(=O)/C=C/c2ccccc2)c1Cl | -2% | 4% | 50µM* | -2%[46.1 µM]
CCOC(=O)C1=C(C)Nc2nc(SCC)nn2C1c1ccc(OC)cc1 (stereo not given) | -2% | -5% | -4% | -17%
O=C(c1cc(C2CC2)nn1-c1ccccc1)N1CCN(S(=O)(=O)c2c(F)cccc2F)CC1 | 7% | -1% | . | 4%
COCCCNC(=O)Cn1cnc2sc(C)c(S(=O)(=O)N3CCC(C)CC3)c2c1=O | -1% | . | . | .
O=C1N(CCCl)c2ccc(Br)cc2C12OCCO2 | -12% | 0% | 9% | .
Cc1ccc(S(=O)(=O)N2CCN(CCC#N)CC2)cc1 | 0% | 3% | 79µM* | .
COc1ccc(/C=C/C(=O)Nc2cccc(S(=O)(=O)N3CCOCC3)c2)cc1OC | 28µM* | -6% | . | .
N=c1n(Cc2ccccc2)c2ccccc2n1CC(O)COc1ccc(Cl)cc1Cl (stereo not given) | . | -3% | 18µM* | -3%
O=C(Nc1ccccc1C(=O)O)c1ccc(NC(=O)C2CC2)cc1 | -1% | 7.9µM* | 7% | 4%
COC(=O)c1ccc(-c2nc(CN3CCC(C(=O)N4CCOCC4)CC3)c(C)o2)cc1 | 7.9µM* | -4% | 9% | -6%
